Inconclusive results are not listed. Activity calls are given as the source filed them. Calls follow the shape of the dose curve; as a rule, active = well fitted curve in the direction sought with a large enough effect; inconclusive = small, poorly fitted or top-dose-only effect, or another doubt; inactive = no such curve, though single readings can be large; an effect the other way counts as inactive or inconclusive.
How the values were obtained:
[1] = qHTS of pediatric cancer cell lines to identify multiple opportunities for drug repurposing: Primary screen for NB1643 cells (AID 1347099); also: nearly all actives have a fitted effect of over 50% in size; also: potency is read from the fitted curve at half-maximal effect
Procedure, shortened: (§1)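 Cells plated at 500-1,000/well in growth medium, compounds added after 5 h. MIPE tested at 11 points (from 0.78 nM), NPC at 8 points (from 0.59 nM). CellTiter-Glo luminescence after 48 h; concentration-response curves from primary screen.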

[2] = qHTS of pediatric cancer cell lines to identify multiple opportunities for drug repurposing: Primary screen for LAN-5 cells (AID 1347100); also: potency is read from the fitted curve at half-maximal effect
Procedure, shortened: (§2)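 Viability after 48 h compound treatment at 37C, 500-1,000 cells/well, read as ATP luminescence with CellTiter-Glo. Primary screens used 11-point (MIPE, 0.78 nM-46 µM) or 8-point (NPC, 0.59 nM-46 µM) final concentrations; follow-up screens used 11-point dilutions.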

[3] = qHTS of pediatric cancer cell lines to identify multiple opportunities for drug repurposing: Primary screen for BT-12 cells (AID 1347101); also: nearly all actives have a fitted effect of over 25% in size; also: potency is read from the fitted curve at half-maximal effect
Procedure, shortened: (§3)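 Cells (500-1,000/well) rested 5 h, then received compounds for 48 h; metabolically active cells were measured by CellTiter-Glo luminescence. Final concentrations spanned up to 46 µM (MIPE, 11-point) or 0.59 nM-46 µM (NPC, 8-point) in primary screens, 11-point in follow-ups.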

[4] = qHTS of pediatric cancer cell lines to identify multiple opportunities for drug repurposing: Primary screen for OHS-50 cells (AID 1347103); also: potency is read from the fitted curve at half-maximal effect; nearly all actives have a fitted effect of over 40% in size
Procedure, shortened: as §3

[5] = qHTS of pediatric cancer cell lines to identify multiple opportunities for drug repurposing: Primary screen for RD cells (AID 1347104); also: potency is read from the fitted curve at half-maximal effect; nearly all actives have a fitted effect of over 55% in size
Procedure, shortened: as §1

[6] = qHTS of pediatric cancer cell lines to identify multiple opportunities for drug repurposing: Primary screen for Rh30 cells (AID 1347107); also: nearly all actives have a fitted effect of over 75% in size; also: potency is read from the fitted curve at half-maximal effect
Procedure, shortened: as §2

[7] = qHTS of pediatric cancer cell lines to identify multiple opportunities for drug repurposing: Primary screen for Rh41 cells (AID 1347108); also: potency is read from the fitted curve at half-maximal effect; nearly all actives have a fitted effect of over 70% in size
Procedure, shortened: as §1

[8] = qHTS of pediatric cancer cell lines to identify multiple opportunities for drug repurposing: Primary screen for Rh18 cells (AID 1347102); also: nearly all actives have a fitted effect of over 65% in size; also: potency is read from the fitted curve at half-maximal effect
Procedure, shortened: as §2

[9] = qHTS of pediatric cancer cell lines to identify multiple opportunities for drug repurposing: Primary screen for control Hh wild type fibroblast cells (AID 1347106);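 also: series mostly up to about 46 µM; a drop in luminescence marks cytotoxicity and a rise apparent proliferation; nearly all actives have a fitted effect of over 55% in size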
Procedure, shortened: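 Cells (500-1,000/well) in growth media were settled 5 h at 37 degrees C, then given compounds for 48 h. Viability was read as CellTiter-Glo luminescence. Primary runs used MIPE at 11 points (0.78 nM-46 µM) and NPC at 8 points (0.59 nM-46 µM); follow-ups used 11 points.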

[10] = qHTS of pediatric cancer cell lines to identify multiple opportunities for drug repurposing: Primary screen for MG 63 (6-TG R) cells (AID 1347105); also: nearly all actives have a fitted effect of over 50% in size; also: potency is read from the fitted curve at half-maximal effect
Procedure, shortened: as §1

[11] = qHTS of pediatric cancer cell lines to identify multiple opportunities for drug repurposing: Confirmatory screen for NB1643 cells (AID 1347109); also: potency is read from the fitted curve at half-maximal effect; nearly all actives have a fitted effect of over 45% in size
Procedure, shortened: as §2

[12] = qHTS of pediatric cancer cell lines to identify multiple opportunities for drug repurposing: Confirmatory screen for A673 cells (AID 1347110); also: potency is read from the fitted curve at half-maximal effect; nearly all actives have a fitted effect of over 65% in size
Procedure, shortened: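 Concentration-response curves came straight from titrations: 11 points (0.78 nM to 46 µM) for MIPE and several concentrations (0.59 nM to 46 µM) for NPC in primary, 11 points in follow-up. Readout: ATP luminescence at 48 h.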

[13] = qHTS of pediatric cancer cell lines to identify multiple opportunities for drug repurposing: Confirmatory screen for SK-N-MC cells (AID 1347111);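 also: cells exposed to compound for 48 h before the readout; nearly all actives have a fitted effect of over 70% in size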; also: potency is read from the fitted curve at half-maximal effect
Procedure, shortened: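 SK-N-MC cells at 500-1,000 cells/well in growth media were pre-incubated 5 h, then exposed to compounds at 11-point dilutions for 48 h at 37 degrees C, 5% CO2. Viability was read as CellTiter-Glo luminescence.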

[14] = qHTS of pediatric cancer cell lines to identify multiple opportunities for drug repurposing: Confirmatory screen for BT-12 cells (AID 1347112); also: potency is read from the fitted curve at half-maximal effect; nearly all actives have a fitted effect of over 55% in size
Procedure, shortened: as §2

[15] = qHTS of pediatric cancer cell lines to identify multiple opportunities for drug repurposing: Confirmatory screen for LAN-5 cells (AID 1347113); also: nearly all actives have a fitted effect of over 65% in size; also: potency is read from the fitted curve at half-maximal effect
Procedure, shortened: as §2

[16] = qHTS of pediatric cancer cell lines to identify multiple opportunities for drug repurposing: Confirmatory screen for SJ-GBM2 cells (AID 1347116); also: nearly all actives have a fitted effect of over 60% in size; also: potency is read from the fitted curve at half-maximal effect
Procedure, shortened: (§4)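 Viability measured as metabolically active cells via CellTiter-Glo luminescence following 48 hours of compound exposure, 11-point dilutions in confirmatory testing. 500-1,000 cells/well plated 5 hours before dosing; controls were DMSO and 2.3 µM bortezomib.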

[17] = qHTS of pediatric cancer cell lines to identify multiple opportunities for drug repurposing: Confirmatory screen for BT-37 cells (AID 1347117); also: nearly all actives have a fitted effect of over 55% in size; also: potency is read from the fitted curve at half-maximal effect
Procedure, shortened: as §2

[18] = qHTS of pediatric cancer cell lines to identify multiple opportunities for drug repurposing: Confirmatory screen for DAOY cells (AID 1347114); also: potency is read from the fitted curve at half-maximal effect; nearly all actives have a fitted effect of over 65% in size
Procedure, shortened: as §4

[19] = qHTS of pediatric cancer cell lines to identify multiple opportunities for drug repurposing: Confirmatory screen for NB-EBc1 cells (AID 1347115); also: nearly all actives have a fitted effect of over 45% in size; also: potency is read from the fitted curve at half-maximal effect
Procedure, shortened: as §2

Measured: Potency

Nc1ccc(C(=O)c2cc3c(ccc4ccccc43)[nH]2)cc1
inactive: [6]
active: [1] 16.6 µM | [2] 0.833 µM | [3] 9.68 µM | [4] 10.9 µM | [5] 5.9 µM | [7] 4.69 µM

C=C1C(=CC=C2CCCC3(C)[C@@H]([C@H](C)C=CC=CC(O)(CC)CC)CC[C@@H]23)C[C@@H](O)C[C@@H]1O (some centres not stated)
active: [1] 14.8 µM | [2] 14.8 µM | [4] 24.3 µM | [5] 26.4 µM | [7] 18.7 µM
inactive: [8] | [9]

Cc1cc(Nc2cc(NC(=O)c3c(Cl)cccc3Cl)ccn2)nc(N)n1
inactive: [6] | [16]
active: [1] 11.8 µM | [2] 1.87 µM | [3] 0.544 µM | [4] 8.63 µM | [10] 11.8 µM | [11] 5.85 µM | [12] 0.603 µM | [13] 657 nM | [14] 1.31 µM | [15] 9.27 µM | [17] 5.22 µM

Cc1cnc(Nc2ccc(F)cc2Cl)nc1-c1c[nH]c(C(=O)N[C@H](CO)c2cccc(Cl)c2)c1
active: [1] 18.7 µM | [2] 0.469 µM | [3] 0.432 µM | [4] 0.544 µM | [5] 2.35 µM | [7] 18.7 µM | [12] 0.827 µM | [18] 23.3 µM
inactive: [9] | [13] | [15] | [19] | [17]

CC(C)c1noc(N2CCC(COc3ccc(-c4ccc(S(C)(=O)=O)cc4)nc3)CC2)n1
inactive: [1] | [2] | [8] | [10] | [9] | [6]
active: [4] 4.32 µM

COc1cc(C(C)C)c2c(c1)S(=O)(=O)N(COc1cc(=O)n3cccc(OCCN4CCCCC4)c3n1)C2=O
active: [1] 13.2 µM | [5] 20.9 µM
inactive: [3] | [10] | [9] | [6]

C=CC(=O)Nc1cccc(Oc2nc(Nc3ccc(N4CCN(C)CC4)cc3OC)ncc2Cl)c1
inactive: [9] | [19]
active: [1] 1.18 µM | [2] 1.05 µM | [3] 34.3 µM | [4] 4.85 µM | [5] 7.43 µM | [6] 23.5 µM | [7] 0.118 µM | [11] 23.3 µM | [12] 20.8 µM | [13] 13100 nM | [16] 11.7 µM | [17] 20.8 µM

CCOc1cc2ncc(C#N)c(Nc3ccc(F)c(Cl)c3)c2cc1NC(=O)C=CCN(C)C
active: [1] 1.05 µM | [2] 4.18 µM | [8] 10.5 µM | [5] 0.526 µM | [7] 1.87 µM | [13] 65.7 nM | [14] 0.208 µM | [17] 0.0657 µM
inactive: [15] | [19] | [16]

O=C(Nc1nc2cccc(-c3ccc(CN4CCS(=O)(=O)CC4)cc3)n2n1)C1CC1
active: [1] 10.5 µM | [3] 27.3 µM | [5] 18.7 µM | [10] 23.5 µM
inactive: [9]

CC[C@H](CO)Nc1nc(NCc2ccccc2)c2ncn(C(C)C)c2n1
active: [2] 20.9 µM
inactive: [1] | [10]

C[C@@H]1COC(Nc2ccc3ncnc(Nc4ccc(OCc5nccs5)c(Cl)c4)c3c2)=N1
active: [1] 4.69 µM | [2] 16.6 µM | [4] 21.7 µM | [5] 14.8 µM

COc1cc(Nc2ncc(F)c(Nc3ccc4c(n3)N(COP(=O)(O)O)C(=O)C(C)(C)O4)n2)cc(OC)c1OC
inactive: [9]
active: [1] 0.187 µM | [2] 1.87 µM | [8] 1.87 µM | [4] 1.22 µM | [5] 3.32 µM | [10] 0.935 µM | [7] 3.72 µM | [11] 5.85 µM | [12] 7.37 µM | [13] 11700 nM | [15] 10.4 µM | [17] 10.4 µM

NCC(=O)Nc1ccc(-n2nc(C(F)(F)F)cc2-c2ccc3c(ccc4ccccc43)c2)cc1
active: [1] 18.7 µM | [2] 23.5 µM | [4] 30.6 µM | [5] 16.6 µM | [12] 11.7 µM | [13] 329 nM | [15] 2.93 µM | [19] 7.37 µM | [16] 3.29 µM | [17] 2.93 µM
inactive: [9]

Cn1c(=O)n(-c2ccc(C(C)(C)C#N)cc2)c2c3cc(-c4cnc5ccccc5c4)ccc3ncc21
inactive: [1]
active: [2] 1.66 µM | [8] 0.209 µM | [4] 0.109 µM | [5] 0.332 µM | [10] 0.0148 µM | [7] 0.132 µM | [12] 2.61 µM | [13] 2330 nM | [15] 2.08 µM | [19] 7.37 µM | [16] 3.29 µM | [17] 1.17 µM

— PubChem BioAssay (NCATS)
